Data: PubChem BioAssay (Tox21)
Results filed as inconclusive are left out. Values without a mark were called inactive. Calls follow the shape of the dose curve; as a rule, active = well fitted cell-killing curve with a large enough effect in the repeat runs; inconclusive = weak or mixed curves; inactive = no such curve, though single readings can be large or run the other way.

experiment: qHTS assay to identify small molecule agonists of the peroxisome proliferator-activated receptor delta (PPARd) signaling pathway - cell viability counter screen (AID 743211); details: PPARd-bla HEK293H viability, CellTiter-Glo luminescence, 17 h; series mostly up to 62.6 µM; activity change, negative = cytotoxicity: at the top concentration; also: nearly all actives have a fitted effect of over 55% in size
From the text: U.S. Tox21 Program National Center for Advancing Translational Sciences [NCATS] NIH Chemical Genomics Center [NCGC] U.S. Environmental Protection Agency [EPA] National Institutes of Environmental Health Sciences [NIEHS] National Toxicology Program [NTP] U.S. Food and Drug Administration [FDA] Tox21 Assay Overview: The peroxisome proliferator-activated receptors (PPARs) are lipid-activated transcription factors of the nuclear receptor superfamily with three distinct subtypes namely PPAR alpha, PPAR delta (PPARd) and PPAR gamma. All these subtypes heterodimerizes with Retinoid X receptor (RXR) and have different physiological functions. […] To identify the compounds that activate PPAR-delta signaling, GeneBLAzer PPAR delta UAS-bla HEK293H cell line (Invitrogen, Carlsbad, CA, USA) containing a beta-lactamase reporter gene under the control of an Upstream Activator Sequence (UAS) was used to screen the Tox21 compound library. The cytotoxicity of the Tox21 compound library against the PPARd-bla cell line was tested in parallel by measuring the cell viability using CellTiter-Glo assay (Promega, Madison, WI) in the same wells.
Tox21 Assay Protocol Summary: PPARd-bla cells were dispensed at 3000 cells/6uL/well in 1536-well black wall/clear bottom plates using a Multidrop Combi (Thermo Fisher Scientific, Waltham, MA) dispenser. After the assay plates were incubated at 37 C and 5% CO2 for 5 h, 23 nL of compounds dissolved in DMSO, positive controls or DMSO only was transferred to the assay plate by a Pintool station (Kalypsys, San Diego, CA). The assay plates were incubated at 37C for 17 h. After 1 uL of LiveBLAzerTM B/G FRET substrate was added using a Bioraptr Flying Reagent Dispenser (FRD) workstation (Beckman Coulter, Indianapolis, IN, USA), the plates were incubated at room temperature for 2 h, and fluorescence intensity was measured by an Envision plate reader (PerkinElmer, Shelton, CT). For cell viability readout that measures cytotoxicity, 3 ul/well of CellTiter-Glo reagent was added into the assay plates using a Bioraptr FRD. After 30 min incubation at room temperature, the luminescence intensity in the plates was measured using a ViewLux plate reader (PerkinElmer).
% is scaled to controls: 0 for no effect and ±100 for the full control effect.

SMILES	activity change, negative = cytotoxicity
NCCCN1CCN(CCCN)CC1	-14.4%
O=C1CCCCCCCCCCC(=O)OCCO1	8.93%
CC1=CC(=O)CC(C)(C)C1=O	1.29% [at 81.1 µM]
Cc1ccc([N+](=O)[O-])cc1Cl	-5.12% [at 81.1 µM]
CC(C)CCCCCCc1ccc(OCCOCCO)cc1	-20.5% [at 81.1 µM]
CC(C)=CCC[C@](C)(O)[C@@H]1CC=C(C)CC1	-0.705%
COC(=O)/C=C(/C)N	4.15%
O=c1[nH]c(=O)n([C@H]2C[C@H](O)[C@@H](CO)O2)cc1C(F)(F)F	3.6%
CCc1cc(Cl)c(OC)c(C(=O)NC[C@@H]2CCCN2CC)c1O	-0.53%
C=CC1CO1 (stereo not given)	6.86% [at 81.1 µM]
NC1=NCC2c3ccccc3Cc3ccccc3N12 (stereo not given)	-15.3%
CCCNC(C)(C)COC(=O)c1ccccc1	0.444%
COc1ccc(Nc2ccc(OC)cc2)cc1	-0.144% [at 81.1 µM]
CCN(CC)C(=O)N(CC)CC	-5.37%
O=C(Cl)c1cccc([N+](=O)[O-])c1	4.55%
CN1C(=O)CC(c2ccccc2)C1=O (stereo not given)	5.99%
CC(=O)Oc1cc(C(C)C)c(OCCN(C)C)cc1C	21%
NCCC(O)(P(=O)(O)O)P(=O)(O)O	1.73%
CN1CCN(C2=Nc3ccccc3Oc3ccc(Cl)cc32)CC1	-22.9%
Cc1c(C(=O)NCCO)[n+](=O)c2ccccc2n1[O-]	19.6%

SMILES	activity change, negative = cytotoxicity
CC1(O)CSC(C)(O)CS1 (stereo not given)	-25.8%
CC(C)C(=O)OC/C=C/c1ccccc1	-0.355%
O=C(O)CN(CCN(CC(=O)O)CC(=O)O)CCN(CC(=O)O)CC(=O)O	-1.79% [at 29.1 µM]
CN(C)CC[C@@H](c1ccc(Cl)cc1)c1ccccn1	-2.48%
CN(C)CCOc1ccccc1Cc1ccccc1	-18%
Cc1nnc(SCC2=C(C(=O)O)N3C(=O)[C@@H](NC(=O)Cn4cnnn4)[C@H]3SC2)s1	8.81%
CCCCCCCCCCCCCCCCOP(=O)([O-])OCC[N+](C)(C)C	-24.2%
CCCCC(CC)COC(=O)COc1cc(Cl)c(Cl)cc1Cl (stereo not given)	-5.17%
C[C@@H]1CN(c2c(F)c(F)c3c(=O)c(C(=O)O)cn(C4CC4)c3c2F)C[C@H](C)N1	10.6% [at 29.1 µM]
CCCN(CCC)C(=O)C(CCC(=O)O)NC(=O)c1ccccc1 (stereo not given)	7.43%
CCCCNc1cc(C(=O)O)cc(S(N)(=O)=O)c1Oc1ccccc1	19.6%
CCCC1CCC(=O)O1 (stereo not given)	10.7%
O=C(O)C(=O)Cc1c[nH]c2ccccc12	3.32%
CN1[C@@H]2CC[C@H]1CC(OC(=O)c1c[nH]c3ccccc13)C2 (stereo not given in full)	-5.02%
C=O	5.45% [at 81.1 µM]
CCCCCCCCCC#N	6.1%
CCN(CC)CCNC(=O)COc1ccc(Cl)cc1	3.22%
OCCN(CCO)c1ccccc1	0.57%
C1CCOC1	4.39% [at 81.1 µM]
O=[N+]([O-])c1nccn1CO[C@@H](CO)[C@H](O)CO	-2.1%
